Measured values as given in PubChem BioAssay (NCATS).
Records with an inconclusive call do not appear. A number with no mark means an inactive call. The source made the active and inactive calls. Calls follow the shape of the dose curve; as a rule, active = well fitted inhibition curve with a large enough effect; inconclusive = small, poorly fitted or top-dose-only effect; inactive = no such curve, though single readings can be large or run the other way.

Assay: BET inhibitor-based combinations targeting novel dependencies in MECOM-rearranged (r) AML: SET-2 cell line (AID 2202231); also: nearly all actives have a fitted effect of over 35% in size;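 as to viability: plate controls were DMSO treated cells for no effect and wells without cells for full effect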
Conditions: SET-2 AML cells viability, CellTiter-Glo luminescence, 48 h; viability: active compounds read low, concentration not given here
In short: (§1)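 Viability of cells (500 per well) is scored by luminescent CellTiter-Glo at 48 hr post-dosing. Eleven-point titrations are normalized to DMSO and empty controls and reduced to AUC values.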
Potency is read from the fitted curve at half-maximal effect.

| SMILES | viability | Potency |
| --- | --- | --- |
| CCCCC(=O)O[C@]1(C(=O)CO)[C@@H](C)C[C@H]2[C@@H]3CCC4=CC(=O)C=C[C@]4(C)[C@@]3(F)[C@@H](O)C[C@@]21C | 109% | – |
| NC(=O)c1ccc(-c2nc(-c3ccc4c(c3)OCCO4)c(-c3ccccn3)[nH]2)cc1 | 104% | – |
| COc1ccc(C(=O)CC(=O)c2ccc(C(C)(C)C)cc2)cc1 | 107% | – |
| CN1C(=O)C[C@H](C(=O)N[C@@H](Cc2cnc[nH]2)C(=O)N2CCC[C@@H]2C(N)=O)NC1=O | 98.4% | – |
| COc1ccccc1C(=O)Nc1cc2c(cc1N1CCCCC1)n(C)c(=O)n2C | 101% | – |
| COc1ccc(-c2coc3cc(O)cc(O)c3c2=O)cc1 | 45.9% | – |
| N[C@H](CSC(c1ccccc1)(c1ccccc1)c1ccccc1)C(=O)O | 109% | – |
| Nc1nccc(-c2ccc3noc(-c4ccc(Cl)cc4)c3c2)n1 | 88.8% | – |
| O=C(/C=C/N1C[C@H]2C[C@@H]1CN2c1ccccn1)c1ccccc1O | – | 0.372 µM (active) |
| CCC(C)(C)C(=O)O[C@H]1C[C@@H](C)C=C2C=C[C@H](C)[C@H](CC[C@@H]3C[C@@H](O)CC(=O)O3)[C@H]21 | 103% | – |
| CCN(c1ccccc1)c1cc(NC)[n+](C)c(C)n1 | 117% | – |
| CC(=O)Oc1cc2c(s1)CCN(C(C(=O)C1CC1)c1ccccc1F)C2 (stereo not drawn) | 102% | – |
| CC(=O)O[C@]1(C(C)=O)CC[C@H]2[C@@H]3C=C(C)C4=CC(=O)CC[C@]4(C)[C@H]3CC[C@@]21C | 110% | – |
| CCC(c1ccc(O)cc1)C(CC)c1ccc(O)cc1 (stereo not drawn) | 99.8% | – |
| CNC(=O)[C@H](Cc1ccccc1)NC(=O)[C@H](CC(C)C)[C@H](CSc1cccs1)C(=O)NO | 98.9% | – |
| CN(C)c1ccc2cc(C(=O)N[C@@H](CCCN=C(N)CCl)C(=O)NCc3ccccc3)ccc2c1 | 99.2% | – |
| O=C1c2ccccc2-[n+]2ccc3c([nH]c4ccccc43)c21 | – | 2.63 µM (active) |
| N=C(N)c1ccc2cc(OC(=O)c3ccc(N=C(N)N)cc3)ccc2c1 | 105% | – |
| CCOc1ccccc1N=Nc1c(C)[nH]n(-c2nc(-c3ccccc3)cs2)c1=O | 118% | – |

| SMILES | viability | Potency |
| --- | --- | --- |
| CC(=O)NC(CS)C(=O)O (stereo not drawn) | 104% | – |
| NCc1c[nH]c(=S)n1[C@H]1CCc2c(F)cc(F)cc2C1 | 110% | – |
| Nc1[nH]c(=O)ncc1F | 119% | – |
| O=[N+]([O-])c1ccc(Nc2ccccc2-c2ccccc2)c2nonc12 | – | 20.9 µM (active) |
| CCOC(=O)c1c(C)n(C)c2ccc(O)cc12 | 110% | – |
| CCCCCCCN(CC)CCCC(O)c1ccc(NS(C)(=O)=O)cc1 (stereo not drawn) | 96.2% | – |
| CCN(CC)CCOc1ccc(Cc2ccccc2)cc1 | – | 16.6 µM (active) |
| CCOc1cc(N)c(Cl)cc1C(=O)NCC1CN(Cc2ccc(F)cc2)CCO1 (stereo not drawn) | 105% | – |
| CCCCOCCOc1nc(-c2ccc(C(=O)O)c(F)c2)sc1C | 85.8% | – |
| NC(=O)c1ccc(I)c([N+](=O)[O-])c1 | 105% | – |
| C[C@]12CC[C@@H]3c4ccc(O)cc4C[C@@H](CCCCCCCCCS(=O)CCCC(F)(F)C(F)(F)F)[C@H]3[C@H]1CC[C@H]2O (stereo partly drawn) | – | 4.68 µM (active) |
| COC(=O)C[C@](O)(CCCC(C)(C)O)C(=O)O[C@@H]1C(OC)=C[C@]23CCCN2CCc2cc4c(cc2[C@H]13)OCO4 | – | 0.148 µM (active) |
| Oc1ccc(C2=Cc3ccc(O)cc3OC2)cc1 | – | 2.09 µM (active) |
| COc1cc([C@H]2Oc3cc([C@H]4Oc5cc(O)cc(O)c5C(=O)[C@@H]4O)ccc3O[C@@H]2CO)ccc1O | 119% | – |
| CC(NCCc1ccc(O)cc1)C(O)c1ccc(O)cc1 (stereo not drawn) | 112% | – |
| O=c1[nH]c(=O)n([C@H]2C[C@H](O)[C@@H](CO)O2)cc1I | – | 3.72 µM (active) |
| CCCn1c(=O)c2[nH]c(C34CC5CC3C[C@@H](C5)C4)nc2n(CCC)c1=O | 109% | – |
| CC[C@@H](C)[C@H](NC(=O)[C@H](CC1CCCCC1)NC(=O)c1ccno1)C(=O)N1CCC2(CCc3ccccc32)CC1 | 50.5% | – |

Assay: BET inhibitor-based combinations targeting novel dependencies in MECOM-rearranged (r) AML: OCI-AML3 cell line (AID 2202232); also: nearly all actives have a fitted effect of over 35% in size
Conditions: CellTiter-Glo luminescence, 48 h; Potency: OCI-AML3 viability; series mostly up to 46 µM; viability (% of control): at the top concentration
In short: as §1

| SMILES | Potency |
| --- | --- |
| CC1(CN2CCC(n3c(=O)[nH]c4ccccc43)CC2)OCc2ccccc2-n2cccc21 (stereo not drawn) | 16.6 µM (active) |
| CO[C@@H]1[C@H](N(C)C(=O)c2ccccc2)C[C@H]2O[C@]1(C)n1c3ccccc3c3c4c(c5c6ccccc6n2c5c31)C(=O)NC4 | 3.32 µM (active) |
| COc1cccc([C@@H](C)NCCCc2ccccc2Cl)c1 | 16.6 µM (active) |

Assay: BET inhibitor-based combinations targeting novel dependencies in MECOM-rearranged (r) AML: MV-4-11 cell line (AID 2202233); also: nearly all actives have a fitted effect of over 45% in size;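 as to viability, % of control: plate controls were DMSO for no effect and blank wells for full effect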
Conditions: MV-4-11 AML viability, CellTiter-Glo luminescence, 48 h; series mostly up to 46 µM; viability, % of control: at the top concentration
In short: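 Using pin-tool transfer, drugs were added in 11 doses to cells (500/well), incubated 48 hr, and assessed with CellTiter-Glo. Z-AUC is a mean-centring transformation applied separately to each screened line.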

| SMILES | Potency | viability, % of control |
| --- | --- | --- |
| CC1(CN2CCC(n3c(=O)[nH]c4ccccc43)CC2)OCc2ccccc2-n2cccc21 (stereo not drawn) | 14.8 µM (active) | – |
| N[C@H](CSC(c1ccccc1)(c1ccccc1)c1ccccc1)C(=O)O | – | 92.3% |
| CCC(C)(C)C(=O)O[C@H]1C[C@@H](C)C=C2C=C[C@H](C)[C@H](CC[C@@H]3C[C@@H](O)CC(=O)O3)[C@H]21 | 18.6 µM (active) | – |
| CO[C@@H]1[C@H](N(C)C(=O)c2ccccc2)C[C@H]2O[C@]1(C)n1c3ccccc3c3c4c(c5c6ccccc6n2c5c31)C(=O)NC4 | 0.0934 µM (active) | – |
| CNC(=O)[C@H](Cc1ccccc1)NC(=O)[C@H](CC(C)C)[C@H](CSc1cccs1)C(=O)NO | 7.42 µM (active) | – |
| CN(C)c1ccc2cc(C(=O)N[C@@H](CCCN=C(N)CCl)C(=O)NCc3ccccc3)ccc2c1 | – | 3.03% |
| O=C1c2ccccc2-[n+]2ccc3c([nH]c4ccccc43)c21 | 1.48 µM (active) | – |
| NCc1c[nH]c(=S)n1[C@H]1CCc2c(F)cc(F)cc2C1 | – | 94.5% |
| CCN(CC)CCOc1ccc(Cc2ccccc2)cc1 | – | 86.3% |
| NC(=O)c1ccc(I)c([N+](=O)[O-])c1 | 16.6 µM (active) | – |
| C[C@]12CC[C@@H]3c4ccc(O)cc4C[C@@H](CCCCCCCCCS(=O)CCCC(F)(F)C(F)(F)F)[C@H]3[C@H]1CC[C@H]2O (stereo partly drawn) | 9.34 µM (active) | – |
| O=c1[nH]c(=O)n([C@H]2C[C@H](O)[C@@H](CO)O2)cc1I | 18.6 µM (active) | – |
| CC[C@@H](C)[C@H](NC(=O)[C@H](CC1CCCCC1)NC(=O)c1ccno1)C(=O)N1CCC2(CCc3ccccc32)CC1 | – | 1.56% |
